Each compound was assayed on Plasmodium falciparum (assay: GSK_TCMDC: Inhibition of Plasmodium falciparum 3D7 in whole red blood cells, using parasite LDH activity as an index of growth. Test compounds present at 2uM).
Assay type: functional

| Structure (SMILES) | Inhibition [%] |
| --- | --- |
| Cc1nc(Nc2ccc(C)c(Cl)c2)c2c(C)noc2n1 | 94 |
| O=C(NCC1CCN(CCN2CCc3ccc4c(c3C2)OCO4)CC1)c1ccc(-c2ccc(C(F)(F)F)cc2)cc1 | 93 |
| Cl.N=C(N)Nc1nc(-c2ccc(NC(=N)N3CCC[C@H]3CN3CCCC3)cc2)cs1 | 82 |
| CCCCCc1cnc2nc(N)nc(N)c2c1C.Cl | 96 |
| CC1CCC(NC(=O)c2nn(-c3ccc(Cl)cc3)c(=O)c3ccccc23)CC1 (stereo not given) | 91 |
| O=C(Nc1cccc(-c2ccc(-c3nc4cc(F)ccc4[nH]3)cc2)c1)Nc1ccc(F)c(F)c1F | 98 |
| COc1ccc(C(=C(C)CC(C)C(=O)O)c2ccccc2)cc1 (stereo not given) | 95 |
| CC(=O)N(C)c1cccc(C(=O)Nc2cccc(-c3cccc(-c4nc5cc(C(F)(F)F)ccc5[nH]4)c3)c2)c1 | 97 |
| Fc1ccc(CNc2nc(-c3ccc(F)c(C(F)(F)F)c3)n(-c3cccc(C(F)(F)F)c3)n2)cc1 | 95 |
| Cc1cc2nc(-c3ccc(/C=C/C(=O)NCc4ccc(Cl)c(Cl)c4)cc3)[nH]c2cc1C | 98 |
| CO/C(=C/C=C/c1cc2cc(Cl)c(Cl)cc2[nH]1)C(=O)NC1CC(C)(C)N(C)C(C)(C)C1 | 99 |
| O=C(O)C(F)(F)F.OCCN1CCN(Cc2ccc(-c3cccc(-c4nc5ccccc5[nH]4)c3)cc2)CC1 | 96 |
| COc1ccc(-c2cc(C(=O)N[C@@H](CC3CCCCC3)C(=O)NC3CCCc4ccccc43)ccc2O)cc1 (stereo not given in full) | 98 |
| CC(=O)c1nccc(C)c1N | 92 |
| O=C(O)C(F)(F)F.Oc1ccc(CCNc2nc(NCc3cccc(OCc4cccc(F)c4)c3)nc(N3CCNCC3)n2)cc1 | 86 |
| Cc1cccc(CCCNC(=O)CN(c2cccc(C(F)(F)F)c2)S(=O)(=O)c2ccc(C(F)(F)F)cc2)c1 | 96 |
| O=C(Nc1ccc2c(c1)CCN2C1CCN(Cc2ccc(C(F)(F)F)cc2F)C1)c1ccco1 (stereo not given) | 91 |
| N#Cc1cncc(-c2nc3c(N4CCC(N5CCCC5)CC4)cccc3n2CCNCc2ccccc2)c1.O=C(O)C(F)(F)F | 100 |
| O=C(/C=C/c1ccc(Cl)c(Cl)c1)NCCCCCN1CCC(NC(=O)NC2CCCCCC2)CC1 | 99 |
| Cc1cc(N2CCCC2)nc(Nc2ccc(NC(=O)C(C)C)cc2)n1 | 97 |

| Structure (SMILES) | Inhibition [%] |
| --- | --- |
| COCCCC1C(=O)OC2CCCC21 (stereo not given) | 93 |
| CCOC(=O)c1cc(C(=O)NCCCCN2CCC(c3ccc(CC)cc3OCC)CC2)ccc1-c1ccc(C(F)(F)F)cc1 | 99 |
| Cc1cc(C(=O)Nc2ccc(OCc3ccccc3)cc2)on1 | 87 |
| Cc1nc(Nc2ccncc2)cc(-c2ccncc2)n1 | 100 |
| O=C(Nc1ccc(-c2ccc(-c3nc4ccccc4[nH]3)s2)cc1)Nc1ccsc1 | 100 |
| FC(F)(F)c1ccc2[nH]c(-c3ccc(-c4cccc(CNCc5cnn(-c6ccccc6)n5)c4)cc3)nc2c1.O=C(O)C(F)(F)F | 99 |
| Cc1[nH]c(C)c(-c2ccc(Nc3ccc(C(F)(F)F)cn3)cc2)c(=O)c1Br | 99 |
| COc1ccc2nccc(N(C)CC3(O)CCN(CC(O)c4ccc5c(c4)NC(=O)CS5)CC3)c2n1.Cl (stereo not given) | 100 |
| CCCN1CCC2(CC1)NC(C(=O)NCCC(C)C)Cc1c2[nH]c2cc(Cl)ccc12 (stereo not given) | 86 |
| O=c1cc(NCCCNCc2cc(Cl)cc(Cl)c2OCc2ccc(Cl)cc2)[nH]c2ccccc12 | 98 |
| O=[N+]([O-])c1ccc(C=NNc2nc3ccccc3[nH]2)cc1 | 100 |
| CC(C)c1ccc(Nc2nc(NCCc3c[nH]cn3)nc(NCc3ccccc3)n2)cc1 | 98 |
| O=C(Nc1cccc(-c2ccc(CN3CCC(O)CC3)cc2)c1)c1cccc(Cl)c1.O=C(O)C(F)(F)F | 96 |
| O=S(=O)(Nc1ccc(CCN2CCC(N3CCCCC3)CC2)cc1)c1ccc2ccccc2c1 | 100 |
| CCN(CC)CCCN(C(=O)Nc1ccc(C#N)cc1)c1nc(-c2ccc(F)cc2)cs1 | 99 |
| Cl.N=C(N)c1ccc(Nc2nc(Nc3ccc(-c4ccccc4)cc3)ncc2[N+](=O)[O-])cc1 | 99 |
| CCc1ccnc2c(N3CCCC3=O)cc(C(=O)N[C@@H](Cc3ccccc3)[C@H](O)CNC3CCOCC3)cc12.O=CO | 99 |
| CCN(C1CCCCC1)S(=O)(=O)c1ccc(OC)c(N2CCN(C(=O)C(Cl)(Cl)Cl)CC2)c1 | 100 |
| c1ccc(CN2CCN(c3cc(-c4cncc(-c5ccccc5)c4)nc(-c4ccccc4)n3)CC2)cc1 | 88 |
| O=C(c1cc(-c2cccs2)n[nH]1)N1CCN(S(=O)(=O)c2ccc(Cl)s2)CC1 | 84 |

Each compound was assayed on Plasmodium falciparum (assay: GSK_TCMDC: Inhibition of Plasmodium falciparum Dd2 in whole red blood cells, using parasite LDH activity as an index of growth. Test compounds present at 2uM).
Assay type: functional

| Structure (SMILES) | Inhibition [%] |
| --- | --- |
| Cc1nc(Nc2ccc(C)c(Cl)c2)c2c(C)noc2n1 | 72 |
| O=C(NCC1CCN(CCN2CCc3ccc4c(c3C2)OCO4)CC1)c1ccc(-c2ccc(C(F)(F)F)cc2)cc1 | 34 |
| Cl.N=C(N)Nc1nc(-c2ccc(NC(=N)N3CCC[C@H]3CN3CCCC3)cc2)cs1 | 66 |
| CCCCCc1cnc2nc(N)nc(N)c2c1C.Cl | 23 |
| CC1CCC(NC(=O)c2nn(-c3ccc(Cl)cc3)c(=O)c3ccccc23)CC1 (stereo not given) | 67 |
| O=C(Nc1cccc(-c2ccc(-c3nc4cc(F)ccc4[nH]3)cc2)c1)Nc1ccc(F)c(F)c1F | 98 |
| COc1ccc(C(=C(C)CC(C)C(=O)O)c2ccccc2)cc1 (stereo not given) | 0 |
| CC(=O)N(C)c1cccc(C(=O)Nc2cccc(-c3cccc(-c4nc5cc(C(F)(F)F)ccc5[nH]4)c3)c2)c1 | 41 |
| Fc1ccc(CNc2nc(-c3ccc(F)c(C(F)(F)F)c3)n(-c3cccc(C(F)(F)F)c3)n2)cc1 | 80 |
| Cc1cc2nc(-c3ccc(/C=C/C(=O)NCc4ccc(Cl)c(Cl)c4)cc3)[nH]c2cc1C | 83 |
| CO/C(=C/C=C/c1cc2cc(Cl)c(Cl)cc2[nH]1)C(=O)NC1CC(C)(C)N(C)C(C)(C)C1 | 85 |
| O=C(O)C(F)(F)F.OCCN1CCN(Cc2ccc(-c3cccc(-c4nc5ccccc5[nH]4)c3)cc2)CC1 | 16 |
| COc1ccc(-c2cc(C(=O)N[C@@H](CC3CCCCC3)C(=O)NC3CCCc4ccccc43)ccc2O)cc1 (stereo not given in full) | 97 |
| CC(=O)c1nccc(C)c1N | 0 |
| O=C(O)C(F)(F)F.Oc1ccc(CCNc2nc(NCc3cccc(OCc4cccc(F)c4)c3)nc(N3CCNCC3)n2)cc1 | 0 |
| Cc1cccc(CCCNC(=O)CN(c2cccc(C(F)(F)F)c2)S(=O)(=O)c2ccc(C(F)(F)F)cc2)c1 | 94 |
| O=C(Nc1ccc2c(c1)CCN2C1CCN(Cc2ccc(C(F)(F)F)cc2F)C1)c1ccco1 (stereo not given) | 94 |
| N#Cc1cncc(-c2nc3c(N4CCC(N5CCCC5)CC4)cccc3n2CCNCc2ccccc2)c1.O=C(O)C(F)(F)F | 58 |
| O=C(/C=C/c1ccc(Cl)c(Cl)c1)NCCCCCN1CCC(NC(=O)NC2CCCCCC2)CC1 | 41 |
| Cc1cc(N2CCCC2)nc(Nc2ccc(NC(=O)C(C)C)cc2)n1 | 36 |

| Structure (SMILES) | Inhibition [%] |
| --- | --- |
| COCCCC1C(=O)OC2CCCC21 (stereo not given) | 85 |
| CCOC(=O)c1cc(C(=O)NCCCCN2CCC(c3ccc(CC)cc3OCC)CC2)ccc1-c1ccc(C(F)(F)F)cc1 | 71 |
| Cc1cc(C(=O)Nc2ccc(OCc3ccccc3)cc2)on1 | 89 |
| Cc1nc(Nc2ccncc2)cc(-c2ccncc2)n1 | 3 |
| O=C(Nc1ccc(-c2ccc(-c3nc4ccccc4[nH]3)s2)cc1)Nc1ccsc1 | 54 |
| FC(F)(F)c1ccc2[nH]c(-c3ccc(-c4cccc(CNCc5cnn(-c6ccccc6)n5)c4)cc3)nc2c1.O=C(O)C(F)(F)F | 83 |
| Cc1[nH]c(C)c(-c2ccc(Nc3ccc(C(F)(F)F)cn3)cc2)c(=O)c1Br | 98 |
| COc1ccc2nccc(N(C)CC3(O)CCN(CC(O)c4ccc5c(c4)NC(=O)CS5)CC3)c2n1.Cl (stereo not given) | 0 |
| CCCN1CCC2(CC1)NC(C(=O)NCCC(C)C)Cc1c2[nH]c2cc(Cl)ccc12 (stereo not given) | 0 |
| O=c1cc(NCCCNCc2cc(Cl)cc(Cl)c2OCc2ccc(Cl)cc2)[nH]c2ccccc12 | 53 |
| O=[N+]([O-])c1ccc(C=NNc2nc3ccccc3[nH]2)cc1 | 98 |
| CC(C)c1ccc(Nc2nc(NCCc3c[nH]cn3)nc(NCc3ccccc3)n2)cc1 | 2 |
| O=C(Nc1cccc(-c2ccc(CN3CCC(O)CC3)cc2)c1)c1cccc(Cl)c1.O=C(O)C(F)(F)F | 2 |
| O=S(=O)(Nc1ccc(CCN2CCC(N3CCCCC3)CC2)cc1)c1ccc2ccccc2c1 | 80 |
| CCN(CC)CCCN(C(=O)Nc1ccc(C#N)cc1)c1nc(-c2ccc(F)cc2)cs1 | 68 |
| Cl.N=C(N)c1ccc(Nc2nc(Nc3ccc(-c4ccccc4)cc3)ncc2[N+](=O)[O-])cc1 | 35 |
| CCc1ccnc2c(N3CCCC3=O)cc(C(=O)N[C@@H](Cc3ccccc3)[C@H](O)CNC3CCOCC3)cc12.O=CO | 98 |
| CCN(C1CCCCC1)S(=O)(=O)c1ccc(OC)c(N2CCN(C(=O)C(Cl)(Cl)Cl)CC2)c1 | 85 |
| c1ccc(CN2CCN(c3cc(-c4cncc(-c5ccccc5)c4)nc(-c4ccccc4)n3)CC2)cc1 | 12 |
| O=C(c1cc(-c2cccs2)n[nH]1)N1CCN(S(=O)(=O)c2ccc(Cl)s2)CC1 | 80 |

Reference: ChEMBL document CHEMBL1157539, “Thousands of chemical starting points for antimalarial lead identification” (Nature, 2010)
